Results from PubChem BioAssay (NCATS).
Results filed as inconclusive are left out. A call without a number means that no potency is given here. Active and inactive are the calls of the source. Unless noted, the call rests on the fitted dose curve.

How the values were obtained:
[1] = qHTS for differential inhibitors of proliferation of Plasmodium falciparum line 3D7 (AID 1876; active means well fitted curve in the direction sought with a large enough effect; an effect the other way counts as inactive or inconclusive; further: potency means the concentration at half of the fitted maximal effect)
[2] = Validation screen for small molecules that induce DNA re-replication in MCF 10A normal breast cells (AID 463097; active means well fitted curve in the direction sought with a large enough effect; an effect the other way counts as inactive or inconclusive; further: nearly all actives have a fitted effect of over 60% in size)
Summary of the method: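 250 MCF 10A cells/well; compound pin-transferred; 48 hr, 37 C, 5% CO2; Hoechst 40 min; imaged 405/500-530 nm. Hits = more high-intensity nuclei.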

[3] = qHTS for differential inhibitors of proliferation of Plasmodium falciparum line HB3 (AID 1886; active means well fitted curve in the direction sought with a large enough effect; an effect the other way counts as inactive or inconclusive;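 further: potency means the concentration at half of the fitted maximal effect; parasites grown with compound for 72 h before SYBR Green readout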); settings: Potency: Plasmodium falciparum HB3 proliferation inhibition
[4] = Validation screen for inhibitors of Lassa infection (AID 463096); further: potency means the concentration at half of the fitted maximal effect

Question: Which results are given for CC[N+](CC)(CC)CC?
Answer: Potency [1]: 11.2 µM (active); Potency [2]: inactive

Question: With CC(C)C(=O)Nc1ccc([N+](=O)[O-])c(C(F)(F)F)c1 as the molecule, how does the Potency [3] read?
Answer: 14.1 µM (active)

Question: Which Potency [4] does the source give for CCCC(CCC)C(=O)O here?
Answer: inactive

Question: For NC[C@H](O)c1ccc(O)c(O)c1, which Potency [4] is on record?
Answer: inactive

Question: With N=c1nc(N2CCCCC2)cc(N)n1O as the molecule, how does the Potency [4] read?
Answer: inactive

Question: For CC(C)(C)NC(=O)[C@H]1CC[C@H]2[C@@H]3CC[C@H]4NC(=O)C=C[C@]4(C)[C@H]3CC[C@]12C, which Potency [4] is on record?
Answer: inactive

Question: With COCCCC/C(=N\OCCN)c1ccc(C(F)(F)F)cc1 as the molecule, how does the Potency [4] read?
Answer: inactive

Question: For Oc1ccc(C2CNCCc3c2cc(O)c(O)c3Cl)cc1 (stereo unspecified), which Potency [4] is on record?
Answer: inactive

Question: With Cc1[nH]c(=O)c(C#N)cc1-c1ccncc1 as the molecule, how does the Potency [4] read?
Answer: inactive

Question: With Cc1cnc(C(=O)NCCc2ccc(S(=O)(=O)NC(=O)NC3CCCCC3)cc2)cn1 as the molecule, how does the Potency [4] read?
Answer: inactive

Question: Which Potency [4] does the source give for COc1cc(Cc2cnc(N)nc2N)cc(OC)c1OC here?
Answer: inactive

Question: Which Potency [4] does the source give for O=C1N=C(O)CN1/N=C/c1ccc(-c2ccc([N+](=O)[O-])cc2)o1 here?
Answer: inactive

Question: With Clc1ccc(C(c2ccccc2Cl)C(Cl)Cl)cc1 (stereo unspecified) as the molecule, how does the Potency [4] read?
Answer: inactive

Question: For O=C(CCCN1CCC(O)(c2ccc(Cl)cc2)CC1)c1ccc(F)cc1, which Potency [4] is on record?
Answer: inactive

Question: For NS(=O)(=O)c1cc2c(cc1Cl)NC=NS2(=O)=O, which Potency [4] is on record?
Answer: inactive

Question: Which Potency [4] does the source give for NC(=O)OCC(COC(N)=O)c1ccccc1 here?
Answer: inactive

Question: Which Potency [4] does the source give for CC(C)(C(=O)O)c1ccc(C(O)CCCN2CCC(C(O)(c3ccccc3)c3ccccc3)CC2)cc1 (stereo unspecified) here?
Answer: inactive

Question: Which Potency [4] does the source give for COc1ccc(Cl)cc1C(=O)NCCc1ccc(S(=O)(=O)NC(=O)NC2CCCCC2)cc1 here?
Answer: inactive

Question: With COc1cc2nc(N3CCN(C(=O)C4COc5ccccc5O4)CC3)nc(N)c2cc1OC (stereo unspecified) as the molecule, how does the Potency [4] read?
Answer: inactive

Question: For CC(=O)CCCCn1c(=O)c2c(ncn2C)n(C)c1=O, which Potency [4] is on record?
Answer: inactive

Question: Which Potency [4] does the source give for O=NN(CCCl)C(=O)NCCCl here?
Answer: inactive

Question: With COc1ccc([C@@H]2Sc3ccccc3N(CCN(C)C)C(=O)[C@@H]2OC(C)=O)cc1 as the molecule, how does the Potency [4] read?
Answer: 1.41 µM (active)

Question: Which Potency [4] does the source give for Cc1cn([C@H]2C=C[C@@H](CO)O2)c(=O)[nH]c1=O here?
Answer: inactive

Question: Which Potency [4] does the source give for CCN(CC)CCOC(=O)C1(C2CCCCC2)CCCCC1 here?
Answer: inactive

Question: For O=C1c2c(O)ccc(O)c2C(=O)c2c(NCCNCCO)ccc(NCCNCCO)c21, which Potency [4] is on record?
Answer: 0.282 µM (active)

Question: Which Potency [4] does the source give for NC(=O)NO here?
Answer: inactive

Question: For Cc1ccccc1N1C(=O)c2cc(S(N)(=O)=O)c(Cl)cc2NC1C (stereo unspecified), which Potency [4] is on record?
Answer: inactive

Question: For CN(C)c1nc(N(C)C)nc(N(C)C)n1, which Potency [4] is on record?
Answer: inactive

Question: Which Potency [4] does the source give for CCN(CC)CCCC(C)Nc1ccnc2cc(Cl)ccc12 (stereo unspecified) here?
Answer: inactive

Question: For COC(=O)Nc1nc2ccc(C(=O)c3cccs3)cc2[nH]1, which Potency [4] is on record?
Answer: inactive

Question: With CCCN(CCC)CCc1cccc2c1CC(=O)N2 as the molecule, how does the Potency [4] read?
Answer: inactive

Question: For CC1(C)NC(=O)N(c2ccc([N+](=O)[O-])c(C(F)(F)F)c2)C1=O, which Potency [4] is on record?
Answer: inactive

Question: With CCC1(c2ccccc2)C(=O)NCNC1=O as the molecule, how does the Potency [4] read?
Answer: inactive

Question: Which Potency [4] does the source give for O=C1NC(=O)C(c2ccccc2)(c2ccccc2)N1 here?
Answer: inactive

Question: Which Potency [4] does the source give for Cc1cn[nH]c1 here?
Answer: inactive
